D1 agonist: Allosteric Agonists of the Human D1 Dopamine Receptor: qHTS | AID 504660, 2011 | 360,000 compounds, 1% hits | activation, % at 2 µM | HEK293 T-REx D1 cells, calcium flux, agonist mode
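Tetracycline-induced HEK293 TREx D1 cells, force-coupled to calcium signalling, were dye-loaded with a no-wash calcium kit. Compound was pin-added after a 10 s baseline. Fluorescence was read kinetically at 1 cycle/s for 180 s, with calcium rises flagged as agonism.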
D1 antagonist: Antagonist of Human D 1 Dopamine Receptor: qHTS; HEK293 TREx D1 cells, calcium flux, dopamine EC80; active compounds read low; activity change, negative = inhibition, % at 10 µM; D(1A) dopamine receptor (Homo sapiens), P21728; 360,000 compounds, 3.2% hits; in the data active = activity change below about -30%
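Tetracycline-induced HEK293 Trex D1 cells, force-coupled to calcium, dye-loaded; compounds added and read 180 s, then EC80 dopamine added and calcium flux tracked kinetically another 180 s.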
TRHR PAM: qHTS for Small Molecule Agonists and Allosteric Enhancers of Human TRH Receptor: Primary Screen for Enhancers; Thyrotropin-releasing hormone receptor (Homo sapiens), P34981; TRHR cells, fluo-8 calcium fluorescence, EC20 TRH enhancement; enhancement, % at 2 µM; 360,000 compounds, 0.66% hits; AID 493056, 2011; in the data active = enhancement above about 30%
Target sequence (P34981 whole entry, looked up): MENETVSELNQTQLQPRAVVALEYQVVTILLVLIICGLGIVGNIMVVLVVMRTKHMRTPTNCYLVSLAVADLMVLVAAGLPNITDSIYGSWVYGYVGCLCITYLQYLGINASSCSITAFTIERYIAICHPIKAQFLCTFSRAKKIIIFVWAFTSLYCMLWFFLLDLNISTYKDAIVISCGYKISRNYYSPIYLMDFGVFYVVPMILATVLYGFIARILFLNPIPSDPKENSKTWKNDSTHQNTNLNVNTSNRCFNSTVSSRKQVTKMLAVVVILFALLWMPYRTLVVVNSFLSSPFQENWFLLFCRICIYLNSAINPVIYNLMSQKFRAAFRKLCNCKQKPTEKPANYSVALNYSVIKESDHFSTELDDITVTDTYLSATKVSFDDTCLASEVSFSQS
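Enhancer read-out: after compound pinning and an initial kinetic agonist-mode read, an EC20 of TRH (10 nM final) was injected and fluo-8 calcium signal (Ex 480/Em 530) followed at 1 s/cycle for 100 cycles in TRHR-expressing cells.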
D1 potentiator: Potentiators of Human D1 Dopamine Receptor: qHTS; D(1A) dopamine receptor (Homo sapiens), P21728; HEK293 TREx D1 cells, calcium flux, dopamine EC20 potentiation; potentiation, % at 10 µM; 360,000 compounds, 0.036% hits; in the data active = potentiation above about 30%
TRHR agonist: qHTS for Small Molecule Agonists and Allosteric Enhancers of Human TRH Receptor: Primary Screen for Agonists; activation, % at 2 µM; 360,000 compounds, 0.18% hits; Thyrotropin-releasing hormone receptor (Homo sapiens), P34981; TRHR cells, calcium flux fluo-8, FDSS agonist mode
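Steps: seed TRHR cells overnight; add fluo-8 no-wash Ca dye, RT 30 min–1.5 h; record 10 s baseline; pin-transfer compounds; monitor fluorescence 1 cycle/s for the agonist window. Calcium increases flag candidate agonists.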
Each line names hits and unclear results; the compound was inactive in the other large screens; ! = not confirmed by another sample. The list is not random: actives were taken first. Their share in the collection is about 4.6%. Cut-off read from the data, not from the text of the source, unless noted: active = activation above about 30%; inactive = the rest.

Cc1ccc(NS(=O)(=O)c2ccc3c(c2)OCCCO3)cc1S(=O)(=O)N1CCOCC1	D1 antagonist -35
CCOC(=O)c1sc2ccccc2c1S(=O)(=O)Nc1ccc(CC)cc1	none
O=C(NCc1ccccc1Cl)c1ccc2c(c1)N(Cc1ccccc1)C(=O)CS2	none
COc1cc(NC(=O)c2ccccn2)cc(OC)c1OC	TRHR PAM 30
CCOC(=O)Cn1nc(N2CCN(c3ccc(F)cc3)CC2)ccc1=O	none
Cc1ccc(Nc2ccc(NCc3ccccc3)nn2)cc1C	D1 antagonist -44
COc1ccc(-c2cc(C(F)(F)F)nc(NCc3ccccc3)n2)cc1	D1 agonist 31
Nc1nnc(SCC(=O)Nc2cccc(F)c2)s1	none
O=S(=O)(c1ccc(F)cc1)N1CCN(c2nc(-c3ccccc3)nc3cc(Cl)ccc23)CC1	none
CCN(CC)CCN1C(=O)C(=O)/C(=C(/O)c2ccc3c(c2)CC(C)O3)C1c1ccc(OC)cc1 (stereo not drawn)	D1 antagonist -30.2
O=C(COC(=O)Cc1ccc(Cl)cc1)NCCc1ccccc1	none (no result: D1 potentiator)
Nc1[nH]n2c(=O)cc(-c3ccccc3)nc2c1N=Nc1ccccc1	D1 antagonist -38
COc1ccccc1N1CCN(C(c2cccs2)c2nnnn2C2CCCC2)CC1 (stereo not drawn)	D1 antagonist -35
O=C(CCCSc1ccccc1)Nc1cccc(CO)c1	D1 antagonist -34 (no result: D1 potentiator)
O=C(CSc1ccccc1)NCc1ccc2c(c1)CCN2C(=O)c1ccc(Cl)cc1	none
COc1ccccc1NC(=O)CSc1ncc2c(n1)-c1ccccc1N(Cc1ccccc1C)S2(=O)=O	none
CCOc1ccccc1CNC(=O)c1ccc(CS(=O)Cc2cccc(Cl)c2)o1 (stereo not drawn)	none
Cc1ccccc1Cn1c(SCc2ccc(C(=O)NC(C)c3ccccc3)cc2)nc2ccncc21 (stereo not drawn)	none
CN(Cc1cc(-c2ccccc2)on1)C(=O)c1cc(COc2c(F)cccc2F)on1	TRHR PAM 34.0
Cc1ccc2c(c1)c1c(c(=O)n(-c3ccccc3C)c(=O)n1Cc1cccc(F)c1)n2C	none
COCCCNC(=S)N1CCN(c2nc(-c3ccccc3)cs2)CC1	D1 antagonist -33
O=C(COC(=O)CSc1ccc([N+](=O)[O-])cc1)NCc1ccco1	none
Cc1ccc(-c2c(C(=O)N3CCN(c4cccc(C)c4)C(C)C3)oc(=O)c3ccccc23)cc1 (stereo not drawn)	D1 antagonist -36.6
COc1ccc(CNC(=O)CC2Sc3ccccc3NC2=O)cc1 (stereo not drawn)	none
Cc1ccc(NC(=O)CSc2ncc3c(n2)-c2ccccc2N(C)S3(=O)=O)c(Cl)c1	none
COc1ccc(OCc2ccc(C(=O)NN)cc2)cc1	D1 antagonist -42
CC(=O)Nc1ccc(C(=S)NCC2(N(C)C)CCCCC2)cc1	none
O=C(Nc1ccc(Cl)cc1)Nc1ccc(S(=O)(=O)Nc2ncccn2)cc1	D1 antagonist -60
COc1ccc2cc(C(c3nnnn3C(C)(C)C)N3CCc4ccccc4C3)c(=O)[nH]c2c1 (stereo not drawn)	D1 antagonist -45
CCc1cc2c(=O)n(Cc3ccco3)c(SCC(=O)N(C)C3CCS(=O)(=O)C3)nc2s1 (stereo not drawn)	D1 antagonist -35.7
O=C(CSCc1cnn(-c2ccccc2)c1-n1cccc1)NCc1ccc(F)cc1	none
Cc1ccc(NC(=O)c2cccc3c(=O)c4c([nH]c23)CCCC4)c(C)c1	none
Cc1cc(N2CCN(S(=O)(=O)c3ccc4c(c3)OCCO4)CC2)n2ncnc2n1	D1 antagonist -46
O=C(NCCCN1CCOCC1)c1ccc(CSc2ccc(Cl)cc2)cc1	D1 antagonist -35
COc1ccc(CCC(=O)NCc2nc3cccnc3n2Cc2ccc(OC)cc2)cc1	none
O=C(COC(=O)c1cccc(S(=O)(=O)N2CCCC2)c1)Nc1ccccc1C(F)(F)F	D1 antagonist -33.2
Cc1ccc(C2CCN(C(=O)Nc3ccccc3)C2)cc1 (stereo not drawn)	none
CC(=O)c1ccc(OCCCC(=O)N2CCN(S(=O)(=O)c3ccc(C)cc3C)CC2)cc1	D1 antagonist -30.6
O=C(NCc1ccc2c(c1)OCO2)c1ccc(CS(=O)(=O)c2ccc(Br)cc2)o1	D1 agonist 36 (no result: D1 potentiator)
COc1ccc(CCNC(=O)C2CCN(c3ccc(N4CCOCC4)nn3)CC2)c(OC)c1	D1 antagonist -33
CC(=O)c1nc2ccccc2n1S(=O)(=O)c1ccc(C)cc1	none
COc1ccc(NS(=O)(=O)c2ccc3[nH]c(=O)ccc3c2)cc1OC	none
Cc1ccc(C(=O)Nc2cc(Cl)ccc2-n2cncn2)o1	TRHR PAM 36
CC1=CC(C)(C)Nc2ccc(Cc3ccc4c(c3)C(C)=CC(C)(C)N4)cc21	TRHR PAM 38
O=C(c1cnc(N2CCCCC2)c2ccccc12)N1CCN(c2cccc(Cl)c2)CC1	none
COc1ccc(CCN(C)C2CCCN(S(=O)(=O)c3ccccc3F)C2)cc1OC (stereo not drawn)	D1 antagonist -31.8
COc1ccccc1CNc1ncnc2c1c(-c1ccccc1)cn2-c1ccc(Br)cc1	none
CC(=O)Nc1ccc(S(=O)(=O)N2CCN=C2SCc2ccc(C)cc2)cc1	D1 antagonist -41
CCOC(=O)N1CCC(NC(=O)c2ccc3c(c2)N(Cc2ccccc2)C(=O)c2ccccc2S3=O)CC1 (stereo not drawn)	none
Fc1ccc(Nc2c(-c3c[nH]c4ccccc34)nc3ccccn23)cc1	none
CC(C)n1c(-c2ccc(N(C)C)cc2)nc2ccccc21	D1 antagonist -42.6
CN1C(=O)C2(c3ccccc31)c1c(oc3ccccc3c1=O)C(=O)N2CCO (stereo not drawn)	none
Nc1ccc2c3c(cccc13)C(=O)N(c1ccccc1)C2=O	D1 agonist 384, D1 antagonist -42
COc1cc(Cl)c(C)cc1NC(=O)CSCc1nc(-c2ccc(OC)c(OC)c2)no1	none
Cn1cnnc1SCC(=O)Nc1ccccc1	none
Cc1ccc(CNC(=O)c2cn(C)c3ccc(S(=O)(=O)N(C)C4CCCCC4)cc3c2=O)cc1	none
Cc1cc(C)c(Nc2cc(S(=O)(=O)O)c(N)c3c2C(=O)c2ccccc2C3=O)c(C)c1	D1 agonist 40
CCOC(=O)c1cc(-c2ccccc2)n(CCCC(=O)Nc2ccc(C)cc2C)c1C	none
CCOC(=O)Nc1ccc2nc3n(c(=O)c2c1)CCCCC3	none
C=C(C)C1CC=C(C)/C(=N/NC(=O)c2ccccc2[N+](=O)[O-])C1 (stereo not drawn)	TRHR PAM 36.3
Cc1ccc(CN2c3ccccc3-c3nc(SCC(=O)NCCc4ccccc4)ncc3S2(=O)=O)cc1	none
O=C(Nc1ccc2c(c1)OCCO2)C1CCN(C(=O)c2ccc([N+](=O)[O-])cc2)CC1	D1 antagonist -31
Cc1cc2c(s1)c1cnn(Cc3ccc(SC(F)(F)F)cc3)c(=O)c1n2C	none
Cc1nc(N2CCN(Cc3ccc4c(c3)OCO4)CC2)nc2c1C(=O)CC(c1ccco1)C2 (stereo not drawn)	none
O=C(CCS(=O)(=O)c1cc2c(cc1Cl)NC(=O)CO2)NCc1ccc(F)cc1	D1 antagonist -35
